Most compounds without a hit are left out; they make up all but 13% or so of the library.
USP28 block: human USP28 deubiquitinase inhibition | Q96RU2 | AID 1645857 | inhibition, % at 25 µM | purified USP28, Ub-rhodamine cleavage fluorescence, 30 min | hit rate 3% among 47,000
USP8 inh: inhibitors of human USP8 deubiquitinase; hit rate 4.2% among 47,000; P40818; purified USP8, Ub-rhodamine cleavage fluorescence, 30 min; inhibition, % at 20 µM
USP30 block: inhibitors of human USP30 deubiquitinase. Q70CQ3. purified USP30, Ub-rhodamine cleavage fluorescence. inhibition, % at 25 µM. hit rate 5.3% among 47,000
USP17 block: human USP17-like deubiquitinase inhibition | A8MUK1 | purified USP17, Ub-rhodamine cleavage fluorescence, 3 h | inhibition, % at 50 µM | hit rate 6.5% among 47,000 | AID 1645855
Target sequence (A8MUK1 whole entry, looked up): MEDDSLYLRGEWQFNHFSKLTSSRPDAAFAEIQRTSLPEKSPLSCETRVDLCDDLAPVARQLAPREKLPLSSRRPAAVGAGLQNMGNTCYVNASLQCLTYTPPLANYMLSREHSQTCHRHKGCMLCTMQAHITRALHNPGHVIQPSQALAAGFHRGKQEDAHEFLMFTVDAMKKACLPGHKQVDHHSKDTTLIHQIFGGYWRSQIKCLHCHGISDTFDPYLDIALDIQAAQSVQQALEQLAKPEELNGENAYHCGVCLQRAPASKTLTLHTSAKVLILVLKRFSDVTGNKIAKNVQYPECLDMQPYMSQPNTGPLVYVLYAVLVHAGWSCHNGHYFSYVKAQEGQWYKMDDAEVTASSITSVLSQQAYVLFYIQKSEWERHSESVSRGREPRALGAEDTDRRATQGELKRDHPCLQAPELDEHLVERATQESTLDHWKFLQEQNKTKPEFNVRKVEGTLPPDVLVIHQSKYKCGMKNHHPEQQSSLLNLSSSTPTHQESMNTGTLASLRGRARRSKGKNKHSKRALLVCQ
A number is an active result; i = inactive; nt = no result shown. Cut-off read from the data, not from the text of the source: active = inhibition above about 30%; inactive = the rest.

SMILES | USP28 block | USP8 inh | USP30 block | USP17 block
Cc1ccc(Oc2cc(C)nc3ccccc23)cc1 | i | i | i | i
COc1ccc(-c2c(C(=O)O)sc3c2NC(=O)CC3c2ccc3c(c2)OCO3)cc1 (configuration not stated) | i | i | i | i
CC(C)[C@H](NC(=O)c1ccc2nc(-n3cccc3)sc2c1)C(=O)NCc1ccco1 | i | i | i | i
O=C(Nc1ccc(Cl)cc1F)c1cc(-c2ccncc2)n[nH]1 | i | i | 74.0 | 66.9
CCc1cc(C2CCCN2S(=O)(=O)c2ccc3c(c2)OCCN3C(C)=O)on1 (configuration not stated) | 39 | i | i | i
O=C1CN(C(=O)COC(=O)C(c2ccccc2)c2ccccc2)c2ccccc2N1 | 32 | i | i | i
COc1ccc(C2C=C(C(=O)O)Nc3nnnn32)c(OC)c1 (configuration not stated) | i | i | i | i
CCCN1C(=O)COc2ccc(-c3noc(-c4cnccn4)n3)cc21 | i | i | i | i
COc1cccc(NC(=O)c2ccc(SCCN3CCOCC3)nc2)c1 | 40 | i | i | i
CC(NC(=O)c1ccccc1)c1nc2ccccc2[nH]1 (configuration not stated) | nt | i | nt | i
COCC(C)n1c(=O)sc2ccccc2c1=O (configuration not stated) | i | i | i | i
COc1ccc(CCN2CCc3nc4ncc(Cl)cc4cc3C2)cc1OC | i | i | i | i
Cn1cc(S(=O)(=O)Nc2cnn(Cc3cccc(Cl)c3)c2)cn1 | i | 77 | i | 31
CC(C)c1ccc(-n2c(=O)c3ccccc3c3ccccc3c2=O)cc1 | i | i | 35.0 | i
O=C(CSc1nc2ccccc2[nH]1)c1ccccc1F | i | i | i | i
CCOC(=O)c1ccc(-c2cccc(C(F)(F)F)c2)nc1C | i | i | i | i
O=C(Nc1cc(Cl)cc(Cl)c1)c1csnn1 | i | i | i | 58
COc1ccc(C(CNC(=O)c2cc(-c3ccc(Cl)cc3)on2)N2CCOCC2)cc1 (configuration not stated) | i | 39.8 | i | nt
CN(C)[C@@H]1[C@@H](O)[C@H](Oc2ccccc2)C[C@H]1NC(=O)c1cscn1 | i | i | i | i
Cc1noc2nc(C)n(CC(=O)N(C)Cc3ccccc3)c(=O)c12 | i | i | i | i
Cc1ccc(NC(=O)c2cn(Cc3ccccc3)nc2-c2cccnc2)cc1 | 32 | i | i | i
CC(C)c1nc2sc3c(NCc4ccco4)ncnc3c2c2c1CCC2 | 63.3 | i | i | i
CC(C)(C)c1ccc(Oc2coc3cc(OCC(=O)O)ccc3c2=O)cc1 | i | i | i | i
Cc1cccc(NC(=O)c2ccc(N3C(=O)C(C)CS3(=O)=O)cc2)c1C (configuration not stated) | nt | i | nt | 34
COCCn1cc(NC(=O)N2CCN(c3ccccc3Cl)CC2)c2ccccc21 | i | i | i | i
SMILES | USP28 block | USP8 inh | USP30 block | USP17 block
O=S(=O)(c1ccccc1)c1cnc2ccccc2c1N1CCCCC1 | i | i | 31.2 | i
COc1cccc(C(=O)Nc2nc(-c3ccco3)c(-c3ccco3)s2)c1 | i | 62 | i | 44
O=C(CSc1nnc2ccc(-c3ccccc3)nn12)Nc1ccc(F)cc1 | i | i | 34 | 43
O=C(Nc1ccc2c(c1)OCO2)c1cncc(NS(=O)(=O)c2ccc3c(c2)OCCO3)c1 | i | 45.4 | i | i
O=C(NCc1ccc(-c2nc3cnccc3o2)cc1)c1ccccc1Br | i | i | i | 68
COc1ccc(-c2cc(-c3nnc(COC(=O)CNS(=O)(=O)c4ccccc4)o3)c3ccccc3n2)cc1OC | i | i | i | i
c1ccc(-c2cc3c(NCc4cccnc4)ncnc3s2)cc1 | i | i | i | i
O=C(Nc1ccc2nc(CCc3ccccc3)[nH]c2c1)c1ccncc1 | i | i | i | i
CC(C)CCN1C[C@H]2C[C@H](C(=O)NCC(C)C)[C@@H](C1)O2 | i | i | i | i
O=C(Nc1ccc2c(c1)OCO2)c1cncc(NS(=O)(=O)c2ccccc2)c1 | i | 70.2 | i | i
O=c1c(NCCCN2CCCC2)nc2ccncc2n1Cc1ccccc1 | i | i | i | 58
O=C1N(Cc2ccccc2)C(=O)C2(Cc3ccccc3)CCCN12 (configuration not stated) | nt | i | nt | i
CN(Cc1ccccc1F)C(=O)c1nc(-c2ccccc2)n(-c2ccccc2)n1 | i | i | 47 | i
CC(C)NC(=O)N1C[C@H]2C[C@H](C(=O)Nc3ccc4c(c3)OCO4)[C@@H](C1)O2 | i | i | i | i
C[C@H]1CCC[C@]2(C)C[C@H]3OC(=O)C(CN4CCC5(CC4)OCCO5)[C@H]3[C@@H]3O[C@@]132 (some centres not stated) | i | i | i | i
CCCC(=O)Nc1nc2ccc(CCC(=O)NCc3ccccc3)cc2s1 | i | i | i | i
CCC(=O)N1c2ccc(S(=O)(=O)NCCN(C)Cc3ccccc3)cc2CC1C (configuration not stated) | i | i | i | i
O=C(Nc1ccc2c(c1)OCCO2)C1CN(C(=O)c2ccc3c(c2)OCO3)C1 | 43 | i | i | i
COc1ccc(CCNC(=O)C2CCCN(S(=O)(=O)N3CCC(C)CC3)C2)c(OC)c1 (configuration not stated) | i | i | 33 | i
Cc1cc(C)nc(NC(=O)c2ccn(COc3ccc(F)cc3)n2)c1 | i | i | 32 | i
Cc1ccc(CNCC(=O)Nc2cccc(S(=O)(=O)NC3=NCCCCC3)c2)cc1 | i | i | i | i
O=C(O)CC(CC(=O)Nc1ccc(Oc2ccccc2)cc1)c1ccccc1 (configuration not stated) | i | i | i | i
c1ccc(-c2noc(-c3cc(-c4ccncc4)nc4ccccc34)n2)nc1 | i | i | i | 53.2
O=C(CCc1nc(CSc2nnc(-c3ccncc3)o2)no1)Nc1ccc(Cl)cc1 | i | i | i | i
Cc1ccc(-n2nc(C)c3nc(CCC(=O)NC4CC4)c(=O)n(C)c32)cc1 | i | i | i | i
SMILES | USP28 block | USP8 inh | USP30 block | USP17 block
CNC(=O)c1cnc2n1CC(c1cccc(C(F)(F)F)c1)CC2 (configuration not stated) | i | i | i | i
NC(=O)C1CCN(CC(=O)NCc2ccc3c(c2)OCO3)CC1 | i | i | i | i
Cc1ccc(N2C(=O)N(CC(=O)Nc3ccc4c(c3)OCCO4)C(=O)C2C)cc1 (configuration not stated) | i | i | i | i
Cn1c(SCc2nc3ccccc3c(=O)[nH]2)nc2ccccc21 | i | 34.5 | i | i
Cc1ccc(-n2nc(C)c3c2NC(=O)[C@@H](NC(=O)c2ccccc2)[C@@H]3c2ccc(F)cc2)cc1 | 48 | i | i | i
CCOC(=O)c1sc2c(c1C)c(=O)n(Cc1ccccc1)c(=O)n2CC(N)=O | i | i | 55.2 | i
O=C(NCc1ccc2c(c1)OCO2)c1cc2ccccc2s1 | 41 | i | i | i
COc1ccc(C(=O)O)cc1S(=O)(=O)N(CCc1ccccc1)Cc1ccccc1 | i | i | 39 | i
CCc1nc2ccccc2c(C(=O)OCc2ccc(Cl)cc2)c1C | i | i | i | i
CCOC(=O)c1cnc(Nc2ccccc2OC)c2ccccc12 | i | i | i | i
